ELG1 DNA repair – ELG1-dependent DNA repair inhibition; HEK293T ELG1-luciferase reporter, luminescence, 16 h; DNA damage induced by 5-fluorouridine; Potency, µM (doses to about 46.1 µM), actives largely listed as inhibitors; hit rate 2.3% among 330,000; AID 504467; note: nearly all actives have a fitted effect of over 55% in size
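Reporter activity after DNA damage by 5-fluorouridine is monitored. Compound-treated cells incubate 16 hr at 37 °C, then ONE-Glo is added for 30 min before luminescence reading.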
FLuc modulator – inhibits or activates purified firefly luciferase, miR-21 counter-screen. P08659. purified FLuc, Km substrates, luminescence inhibition. Potency, µM (top dose mostly 57.5 µM), hits mostly inhibitors. hit rate 6.9% among 360,000. AID 588342; note: nearly all actives have a fitted effect of over 55% in size
Target sequence (P08659 whole entry, looked up): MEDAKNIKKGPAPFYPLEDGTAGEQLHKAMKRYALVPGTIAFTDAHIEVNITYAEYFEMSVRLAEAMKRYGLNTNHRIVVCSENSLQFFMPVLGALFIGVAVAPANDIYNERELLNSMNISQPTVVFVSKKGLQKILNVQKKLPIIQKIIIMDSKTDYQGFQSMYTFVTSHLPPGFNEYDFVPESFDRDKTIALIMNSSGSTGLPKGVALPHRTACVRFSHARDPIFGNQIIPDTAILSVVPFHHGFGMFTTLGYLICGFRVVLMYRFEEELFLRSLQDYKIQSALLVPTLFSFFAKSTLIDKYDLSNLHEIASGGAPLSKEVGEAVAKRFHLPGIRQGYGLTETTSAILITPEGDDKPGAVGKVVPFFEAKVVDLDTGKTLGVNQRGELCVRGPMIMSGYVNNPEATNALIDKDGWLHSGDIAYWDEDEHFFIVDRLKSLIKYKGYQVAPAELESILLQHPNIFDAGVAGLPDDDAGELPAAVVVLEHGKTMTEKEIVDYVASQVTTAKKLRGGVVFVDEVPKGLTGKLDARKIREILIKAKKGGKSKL
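Biochemical qHTS of compounds, final roughly 60 µM downward over six points, against 10 nM purified firefly luciferase using Km concentrations of substrates (10 uM D-luciferin, 10 uM ATP) in Tris acetate pH 7.5 buffer; luminescence output.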
SMN2 splice enh – SMN2 splice variant enhancement; HEK293 SMN2-luciferase splicing reporter, luminescence, 30-36 h; Potency, µM (series often up to 46.1 µM), most hits filed as activators; hit rate 2.8% among 210,000; note: nearly all actives have a fitted effect of over 55% in size
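HEK293 cells carry an SMN2 minigene-luciferase reporter in which exon 7 inclusion puts luciferase in frame. Cells were seeded at 2000 cells/well, attached for 10-12 hours, then exposed to compounds for 30-36 hours at 37C before ONE-Glo luminescence.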
ELG1 genotox – inducers of genotoxicity in HEK293T ELG1-luciferase cells | HEK293T ELG1-luciferase reporter, luminescence, 16 h | Potency, µM (doses to about 46 µM), usual class: activators | hit rate 1.3% among 330,000; note: nearly all actives have a fitted effect of over 60% in size
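Screening used a luciferase reporter fused to human ELG1 in HEK293T cells. Luminescence was read on a CCD plate imager after 16 hr exposure and 30 min ONE-Glo incubation.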
Rab9 promoter act – activates the Rab9 promoter. Huh7 Rab9 promoter-luciferase reporter, luminescence, 24 h. Potency, µM (titrated, usually from 9.22 µM), most hits filed as activators. hit rate 2.8% among 320,000. AID 485297; note: nearly all actives have a fitted effect of over 60% in size
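Huh7 reporter line, Rab9 promoter upstream of luciferase. Compound exposure 24 h at 37 °C in reduced-serum medium with 10% FBS. Read-out: luminescence.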
NPC1 promoter act – NPC1 promoter activation. Huh7 NPC1 promoter luciferase reporter, 24 h. Potency, µM (top dose mostly 9.22 µM), most hits filed as activators. hit rate 2.4% among 320,000; note: nearly all actives have a fitted effect of over 60% in size
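NPC1 promoter–luciferase Huh7 cells; 24 h compound; luminescence.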
Large screens that a line does not name were inactive. Compounds with a hit are over-represented: about 9.2% of the library has one in this group of screens. Calls come from the whole dose curve; as a rule, active = well fitted curve in the direction sought with a large enough effect; inconclusive = small, poorly fitted or top-dose-only effect, or another doubt; inactive = no such curve, though single readings can be large; an effect the other way counts as inactive or inconclusive.

Cc1ccc(-n2cc(CN3CCCN(C=O)CC3)c(-c3ccc(F)cc3)n2)cc1	ELG1 DNA repair 23µM, FLuc modulator inconclusive (no result: SMN2 splice enh)
Cc1noc(-c2ccc(-c3noc(-c4cccc(F)c4)n3)cc2)n1	none (no result: ELG1 DNA repair, SMN2 splice enh, ELG1 genotox, Rab9 promoter act, NPC1 promoter act)
CC(C)=CC(=O)Nc1ccc(S(=O)(=O)Nc2ccccn2)cc1	none
FC(F)(F)c1ccc(NC(=S)NC2CCCCC2)cc1	FLuc modulator inconclusive, SMN2 splice enh 16µM
Cc1ccccc1NC(=O)c1ccc2nc(N3CCOCC3)sc2c1	ELG1 DNA repair inconclusive, Rab9 promoter act inconclusive (no result: SMN2 splice enh)
COc1ccc(NC(=O)CSc2ncccc2C(=O)OC(C)C)cc1OC	ELG1 DNA repair inconclusive, FLuc modulator inconclusive
N#Cc1ccccc1OCC(=O)OCC(=O)c1ccc[nH]1	none (no result: SMN2 splice enh)
Cc1ccc(NC(=O)C(NCc2ccccn2)c2ccccc2)cc1 (stereo not drawn)	ELG1 DNA repair inconclusive, FLuc modulator 16.9µM
COc1cccc(NC(=O)COc2ccc3c(c2)CCC3)c1	ELG1 DNA repair inconclusive, FLuc modulator 15µM
CS(=O)(=O)NCc1ccc(C(=O)NCCOc2ccccc2)cc1	ELG1 DNA repair inconclusive, FLuc modulator 19µM, SMN2 splice enh 11µM, ELG1 genotox inconclusive, Rab9 promoter act 3.5µM, NPC1 promoter act 4µM
CCN(CC)S(=O)(=O)c1ccc2nc(NC(=O)c3cccs3)sc2c1	ELG1 DNA repair inconclusive, FLuc modulator 15.1µM, SMN2 splice enh inconclusive, ELG1 genotox inconclusive, Rab9 promoter act inconclusive
O=C(CN1CCCCC1)NCC(=O)Nc1ccc(F)c(F)c1F	none (no result: FLuc modulator, SMN2 splice enh)
CC(C)c1ccc(N=Cc2c(O)c3ccccc3oc2=O)cc1	ELG1 DNA repair inconclusive, FLuc modulator 0.38µM (no result: SMN2 splice enh)
C/C(=N/NC(=O)c1ccc(C)s1)c1cccc(NC(=O)COc2ccc(Cl)cc2C)c1	FLuc modulator 5.4µM
COc1cccc(-c2nc(=S)c3c(o2)CCCC3)c1	ELG1 DNA repair inconclusive, FLuc modulator 3.01µM, SMN2 splice enh inconclusive, ELG1 genotox inconclusive, Rab9 promoter act inconclusive
O=C(N/N=C/c1cc(Cl)ccc1O)c1ccc(Br)cc1	ELG1 DNA repair inconclusive, FLuc modulator inconclusive
CCc1ccccc1Nc1nc2ccccc2n2cnnc12	none (no result: ELG1 DNA repair, ELG1 genotox, Rab9 promoter act, NPC1 promoter act)
CC(=O)c1nnn(-c2ccc([N+](=O)[O-])cc2)c1C	none
CN(C)c1ccc(NC(=O)c2ccc([N+](=O)[O-])cc2Cl)cc1	ELG1 DNA repair inconclusive, FLuc modulator 4.3µM, SMN2 splice enh 10µM, ELG1 genotox inconclusive, Rab9 promoter act 3.2µM, NPC1 promoter act 2.5µM
O=C(CCSc1ccc(Cl)c(Cl)c1)NC12CC3CC(CC(C3)C1)C2	FLuc modulator inconclusive
COc1cc2c(cc1OC)C1=NC(=O)CN1C(SCc1ccccc1C)=N2	ELG1 DNA repair 10µM
Cc1c(C(=O)OCC(=O)Nc2c(C)n(C)n(-c3ccccc3)c2=O)oc2ccccc12	none
O=c1ccc2cc(S(=O)(=O)N3CCN(c4ccc(Cl)cc4)CC3)ccc2o1	none (no result: SMN2 splice enh)
Cc1ccc2nc(C)c(CN3CCN(c4ccc([N+](=O)[O-])cc4Cl)CC3)n2c1	ELG1 DNA repair 2.3µM (no result: SMN2 splice enh)
Cc1nn(-c2ccc(N3CCCCC3)nn2)c(C)c1CCC(=O)Nc1cc(F)ccc1F	FLuc modulator 4.8µM, Rab9 promoter act inconclusive, NPC1 promoter act inconclusive (no result: SMN2 splice enh)
Cc1ccc(Cl)cc1NC1=C/C(=N\S(=O)(=O)c2cccs2)c2ccccc2C1=O	ELG1 DNA repair 5.2µM
COC(=O)c1cc(C(=O)c2ccc(C(C)(C)C)cc2)c[nH]1	FLuc modulator 19µM, ELG1 genotox inconclusive
CC(C)CCNc1nc2c(S(=O)(=O)c3ccc(Br)cc3)nnn2c2ccsc12	none (no result: ELG1 DNA repair, SMN2 splice enh, ELG1 genotox, Rab9 promoter act, NPC1 promoter act)
CCN1CCN(c2ccc(NC(=O)c3cc4ccccc4cc3OC)cc2C)CC1	ELG1 DNA repair inconclusive, FLuc modulator 8.5µM, ELG1 genotox inconclusive, Rab9 promoter act inconclusive (no result: SMN2 splice enh)
CCOc1ccc(C(=O)NCCN(C)C)cc1	none
Cc1cc(/C=C2\C(=N)N3N=C(CC(=O)N4CCOCC4)SC3=NC2=O)c(C)n1-c1ccccc1	FLuc modulator 10.7µM (no result: SMN2 splice enh)
COc1cc(OC)c(NC(=O)COCc2cc(-c3cccs3)on2)cc1Cl	none (no result: ELG1 DNA repair, SMN2 splice enh, ELG1 genotox, Rab9 promoter act, NPC1 promoter act)
